Data: PubChem BioAssay (Tox21)
Activity calls are given as the source filed them. Calls follow the shape of the dose curve; as a rule, active = well fitted curve in the direction sought with a large enough effect in the repeat runs; inconclusive = weak or mixed curves; inactive = flat fitted curve, though single readings scatter.
% is scaled to controls: 0 for no effect and ±100 for the full control effect.

Assay: qHTS assay to test for compound auto fluorescence at 460 nm (blue) in HepG2 cell free culture (AID 720685)
Details: Cell-free culture medium, blue autofluorescence 405/460 nm; series mostly up to 91.3 µM; fluorescence, % of fluorescent control: at the top concentration
From the text: U.S. Tox21 Program National Center for Advancing Translational Sciences [NCATS] NIH Chemical Genomics Center [NCGC] U.S. Environmental Protection Agency [EPA] National Institutes of Environmental Health Sciences [NIEHS] National Toxicology Program [NTP] U.S. Food and Drug Administration [FDA] Tox21 Assay Overview: Compound auto fluorescence often interferes with screening of the compound library against various biological targets and signaling pathways. Some of these compounds may have fluorophoric properties. Such properties may interfere with the assay outputs resulting in false positives and/or negatives. To decrease such complications and ensure the compound activities are relevant in terms of biological response, the Tox21 10K compound library was screened for auto fluorescence. From the fluorophores used as reporter signals in our screening assays, the auto fluorescence equivalencies of compounds against three fluorophores have been evaluated: Triamterene, Fluorescein and Rose Bengal sodium for blue, green and red fluorescence, respectively. The fluorescence intensities were measured using Excitation/Emission wavelengths at 405/460nm, 485/535nm and 540/590nm for blue, green and red labels, respectively. This assay includes the blue fluorescence data.
Tox21 Assay Protocol Summary: 5 uL of culture medium (MEM containing 10% FBS) per well was dispensed into black wall/clear bottom 1536-well plates using a Multidrop Combi Dispenser (ThermoFisher Scientific, Waltham, MA). After 23 nL compound or DMSO vehicle was transferred into assay plate by a pintool work station (Kalypsys, San Diego, CA), fluorescence intensities in the assay plates were measured by an Envision (PerkinElmer, Shelton, CT) plate reader using three labels for measuring blue, green and red fluorescence at […] 460, 535 and 590nm respectively.
With CCOC(=O)C1(c2ccccc2)CCN(CCC(C#N)(c2ccccc2)c2ccccc2)CC1 the Potency was “inactive”.
With ClC1=C(Cl)C2(Cl)C3C(Cl)C=CC3C1(Cl)C2(Cl)Cl (stereo not given) the Potency was “inactive”.
For CC(c1ccc(O)cc1)c1ccc(O)cc1, the “fluorescence, % of fluorescent control” value was -0.0874% (inactive).
For O=[N+]([O-])c1ccc(Oc2ccc(C(F)(F)F)cc2[N+](=O)[O-])cc1, the “fluorescence, % of fluorescent control” value was -0.0221% (inactive).
For O=C(O)c1cc[c]([Hg][Cl])cc1, the “fluorescence, % of fluorescent control” value was 0.0151% (inactive).
For CN(C)CCc1c[nH]c2cccc(O)c12, the “fluorescence, % of fluorescent control” value was 1.26% (inactive).
In the case of BrC(Br)C(Br)(Br)Br, the “fluorescence, % of fluorescent control” value is reported as 0.003% (inactive).
In the case of O=S(=O)(c1ccc(Cl)cc1)c1ccc(Cl)cc1, the “fluorescence, % of fluorescent control” value is reported as -0.297% [at 95.7 µM] (inactive).
With CC(=O)OC1(c2ccccc2)CCN(CCc2ccccc2)CC1 the “fluorescence, % of fluorescent control” value was 0.0379% [at 95.7 µM] (inactive).
For NNC(=O)c1ccccc1, the “fluorescence, % of fluorescent control” value was 0.0614% [at 95.7 µM] (inactive).
With FC(Cl)(Cl)Cl the “fluorescence, % of fluorescent control” value was -0.0284% (inactive).
For C[C@H]1CC[C@@H]2[C@@H](C)[C@H]3[C@H](C[C@H]4[C@@H]5CC=C6CC(O[C@@H]7O[C@H](CO)[C@H](O)[C@H](O[C@@H]8O[C@H](CO)[C@@H](O)[C@H](O)[C@H]8O)[C@H]7O[C@H]7O[C@@H](C)[C@H](O)[C@@H](O)[C@H]7O)CC[C@]6(C)[C@H]5CC[C@]34C)N2C1 (stereo not given in full), the Potency was “inactive”.
With CC[C@H]1C[C@@H]2C[C@H]3c4[nH]c5ccc(OC)cc5c4CCN(C2)[C@@H]13 the “fluorescence, % of fluorescent control” value was 0.667% (inactive).
For CCCCCCCCCCCCCC[P+](CCCCCC)(CCCCCC)CCCCCC (tested in a mixture with another compound), the “fluorescence, % of fluorescent control” value was 0.0182% (inactive).
For CCOC(=O)OC1=C(c2cc(C)ccc2C)C(=O)NC12CCC(OC)CC2 (stereo not given), the “fluorescence, % of fluorescent control” value was -0.0174% (inactive).
For CCOCCOC(C)=O, the “fluorescence, % of fluorescent control” value was -0.305% (inactive).
In the case of O=c1[nH]c2ccccc2n1C1CCN(CCCC(c2ccc(F)cc2)c2ccc(F)cc2)CC1, the Potency is reported as “inactive”.
For CC(C)(C)c1cc([N+](=O)[O-])cc(C(C)(C)C)c1O, the “fluorescence, % of fluorescent control” value was -0.426% (inactive).
With O=[N+]([O-])c1c2ccccc2cc2ccccc12 the “fluorescence, % of fluorescent control” value was 0.477% (inactive).
In the case of CN(C)S(=O)(=O)N(SC(F)(Cl)Cl)c1ccccc1, the “fluorescence, % of fluorescent control” value is reported as -0.154% (inactive).
With CCCCCCCCCCCCCCCC[n+]1ccccc1 the Potency was “inactive”.
For Nc1ccc(Cc2ccc(N)c(Cl)c2)cc1Cl, the “fluorescence, % of fluorescent control” value was -0.0839% (inactive).
For O=C(CCCN1CCC2(CC1)C(=O)NCN2c1ccccc1)c1ccc(F)cc1, the “fluorescence, % of fluorescent control” value was 8.3e-05% [at 46 µM] (inactive).
With Cc1ccc(OP(=O)(Oc2ccccc2)Oc2ccccc2)cc1 the “fluorescence, % of fluorescent control” value was -0.0081% [at 95.7 µM] (inactive).
For O=C(CCl)Nc1ccccc1, the “fluorescence, % of fluorescent control” value was 0.0297% (inactive).
For BrCBr, the “fluorescence, % of fluorescent control” value was 0.0055% [at 95.7 µM] (inactive).
For C[C@@H]1CC[C@@]2(OC1)O[C@H]1[C@@H](O)[C@H]3[C@@H]4CC[C@H]5C[C@@H](O[C@@H]6O[C@H](CO)[C@H](O[C@@H]7O[C@H](CO)[C@@H](O)[C@H](O[C@@H]8OC[C@@H](O)[C@H](O)[C@H]8O)[C@H]7O[C@@H]7O[C@H](CO)[C@@H](O)[C@H](O[C@@H]8O[C@H](CO)[C@@H](O)[C@H](O)[C@H]8O)[C@H]7O)[C@H](O)[C@H]6O)[C@H](O)C[C@]5(C)[C@H]4CC[C@]3(C)[C@H]1[C@@H]2C, the “fluorescence, % of fluorescent control” value was 0.0498% [at 95.7 µM] (inactive).
With ClC1=C(Cl)[C@]2(Cl)[C@@H]3[C@@H]4C[C@@H]([C@H]5O[C@@H]45)[C@@H]3[C@@]1(Cl)C2(Cl)Cl the “fluorescence, % of fluorescent control” value was -0.136% (inactive).
For CC1(C)C(/C=C(\Cl)C(F)(F)F)C1C(=O)OC(C#N)c1cccc(Oc2ccccc2)c1 (stereo not given), the “fluorescence, % of fluorescent control” value was 0.0339% [at 95.7 µM] (inactive).
In the case of CC1(C)[C@H](C(=O)O[C@H](C#N)c2cccc(Oc3ccccc3)c2)[C@@H]1/C=C(\Cl)C(F)(F)F, the “fluorescence, % of fluorescent control” value is reported as -0.0231% (inactive).
With c1ccc(OCC2CO2)cc1 (stereo not given) the “fluorescence, % of fluorescent control” value was 0.0119% (inactive).
For O=[N+]([O-])O.O=[N+]([O-])O.[Cd], the “fluorescence, % of fluorescent control” value was 0.0054% (inactive).
With COP(=O)(OC)SCn1c(=O)oc2cc(Cl)cnc21 the “fluorescence, % of fluorescent control” value was -0.0289% (inactive).
With CC(=O)[O-].CC(=O)[O-].O.O.[Cd+2] the “fluorescence, % of fluorescent control” value was -0.0166% (inactive).
For Cc1cc(N=Nc2ccccc2C)ccc1N, the Potency was “inactive”.
With C1CCC2CCCCC2C1 (stereo not given) the “fluorescence, % of fluorescent control” value was 0.142% [at 95.7 µM] (inactive).
In the case of O=C(NC(=O)c1c(F)cccc1F)Nc1cc(Cl)c(OC(F)(F)C(F)F)c(Cl)c1, the “fluorescence, % of fluorescent control” value is reported as -0.175% (inactive).
With C[C@@H]1O[C@@H](O[C@@H]2C=C3CC[C@@H]4[C@H](CC[C@]5(C)[C@@H](c6ccc(=O)oc6)CC[C@]45O)[C@@]3(C)CC2)[C@H](O)[C@H](O)[C@H]1O the fluorescence, % of fluorescent control was 0.14% [at 18.6 µM] (inactive).
With CC(C)Oc1cccc(NC(=O)c2ccccc2C(F)(F)F)c1 the “fluorescence, % of fluorescent control” value was -0.202% (inactive).
In the case of [CH3][Hg][Cl], the “fluorescence, % of fluorescent control” value is reported as 0.0038% (inactive).
